SMILES strings stand for the structures. Calls of active or inactive are those of the source. No rule for the calls is given here.
Potency is read from the fitted curve at half-maximal effect.

In this assay the test system is HIV-1 nucleocapsid protein NCp7 (binding to TG oligonucleotide). Kind of assay: HIV Nucleocapsid (AID 346).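 Also: potency is for inhibitors that block NC binding and lower polarization.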 The note with it: HIV-1 NC / fluorescein-TGTGTGTG probe, fluorescence polarization. A digest of the protocol: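 NCp7 100 nM + fluorescein TG4xF 10 nM; Hepes pH 7.5/250mM NaCl/1uM ZnCl2/0.004% PEG 20000; 1 hr RT; FP, 45 s exposure; oligo-only wells as negative control.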
(In general: In fluorescence polarisation assays a small probe gives low polarisation when free and higher when bound to something large.)
Regarding `c1ccc2c(N3CCNCC3)nc(-c3ccc4c(c3)OCO4)nc2c1`, the Potency is > 20 µM (inactive).

As for `CN(C)C(=O)c1ccc(-c2ccc3ncnc(N4CCC(C(=O)O)CC4)c3c2)cc1`, the Potency is > 20 µM (inactive).

In the case of `COc1ncc2ncc(=O)n(C)c2n1`, the Potency was > 20 µM (inactive).

In the case of `COc1ncc2nc(C)c(=O)n(Cc3cccs3)c2n1`, the Potency was > 20 µM (inactive).

As for `COc1ccc(-c2nc3cnc(N(C)C)nc3n(CCC#N)c2=O)cc1`, the Potency is > 20 µM (inactive).

For the compound `COc1cccc(Cn2c(=O)c(CCc3ccccc3)nc3cnc(OC)nc32)c1`, the Potency is > 20 µM (inactive).

Consider `CNc1ncncc1-c1ccccc1C`, for which the Potency is > 20 µM (inactive).

For the compound `COc1ccc(-c2nc3cnc(N(C)C)nc3n(C[C@H]3CCCO3)c2=O)cc1`, the Potency is > 20 µM (inactive).

As for `COc1ccccc1CNc1nc(-c2ccccc2CN(C)C)nc2ccccc12`, the Potency is > 20 µM (inactive).

Turning to `COc1ccccc1CN1CC2(CCN(S(=O)(=O)c3ccccc3)CC2)C1`, the Potency was > 20 µM (inactive).

On to `COc1ccc(NC(=O)N2CC3(CCN(C(=O)c4csnn4)CC3)C2)cc1`, for which the Potency was > 20 µM (inactive).

As for `Cc1noc(C)c1C(=O)N1CCC2(CCCN(c3ccccn3)C2)CC1`, the Potency is > 20 µM (inactive).

Take `CNc1cc(-c2ccccc2CN(C)C)ncn1`: the Potency is > 20 µM (inactive).

Take `COc1ccc(-n2c(=O)c(C)nc3cnc(Oc4ccccc4)nc32)cc1`: the Potency was > 20 µM (inactive).

`COc1cccc(-c2nccc(NCc3ccccc3)n2)c1`: the Potency was > 20 µM (inactive).

On to `COc1ccc(-c2nc3cnc(N4CCNCC4)nc3n(Cc3cccc(OC)c3)c2=O)cc1`, for which the Potency was > 20 µM (inactive).

The values above are taken from PubChem BioAssay (NCATS).
